POLH inh – DNA polymerase eta (human) inhibition; recombinant Pol eta, fluorescent DNA replication assay; hit rate 1.2% among 390,000; AID 588591; Potency, µM (series often up to 114 µM), for the others: at the top dose activity change, negative = inhibition, usual class: inhibitors; Q9Y253; further: on the % scale 0 is the no-effect control and ±100 the full control effect
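Pol eta at 10 nM preincubated with compounds 15 min at room temperature; reaction started with fluorescent substrate (50 nM final) and read kinetically at 0 and 10 min.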
Pol kappa inh – DNA polymerase kappa (human) inhibition. Q9UBT6. purified Pol kappa, fluorescent DNA synthesis assay, 10 min. Potency, µM (series often up to 107 µM), without a hit: at the top dose activity, negative = inhibition, hits mostly inhibitors. hit rate 0.53% among 400,000; further: on the % scale 0 is the no-effect control and ±100 the full control effect
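Activity was followed as the change in fluorescence between reads at 0 and 10 min after starting the reaction with 50 nM substrate. Beforehand, 10 nM polymerase had been preincubated with compound for 15 min at room temperature.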
FEN1 inh – inhibitors of human flap endonuclease 1; P39748; Recombinant FEN1 flap cleavage, fluorescence, 15 min; Potency, µM (doses to about 114 µM), inactives show top-dose activity change, negative = inhibition, hits mostly inhibitors; hit rate 0.35% among 390,000; further: on the % scale 0 is the no-effect control and ±100 the full control effect; nearly all actives have a fitted effect of over 65% in size
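Nuclease activity of 10 nM FEN1 was measured after 15 min of room-temperature exposure to titrated compounds, by adding 50 nM flap substrate and reading plates at 0 and 15 min.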
POLB inh – blocks human DNA polymerase beta activity; Pol beta primer extension/strand displacement, fluorescence kinetic; Potency, µM (highest dose often 114 µM), for inactives: at the highest dose activity change, negative = inhibition, usual class: inhibitors; hit rate 1.3% among 340,000; AID 485314; further: on the % scale 0 is the no-effect control and ±100 the full control effect
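Kinetic readout of DNA synthesis with strand displacement by Pol beta. Compound and 10 nM enzyme sit 15 min at room temperature; 50 nM substrate starts the reaction, read immediately and at 10 min.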
POLI inh – DNA polymerase iota (human) inhibition | Potency, µM (doses to about 115 µM), for the others: at the top dose activity, negative = inhibition, most hits filed as inhibitors | Q9UNA4 | Pol iota fluorescent replication assay, 10 min | hit rate 1% among 390,000 | AID 588590
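Pol iota at 10 nM preincubated 15 min with compounds at room temperature; reaction started with fluorescent substrate, 50 nM final. Fluorescence read kinetically at 0 and 10 min; buffer-only wells as negative control.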
WRN inhibitor – WRN helicase (human) inhibition; AID 651768; hit rate 0.46% among 360,000; WRN helicase unwinding, fluorescent forked duplex, kinetic; Potency, µM (highest dose often 114 µM), without a hit: at the top dose activity change, negative = inhibition, usual class: inhibitors; further: on the % scale 0 is the no-effect control and ±100 the full control effect; nearly all actives have a fitted effect of over 55% in size
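WRN at 20 nM final preincubated with compound 15 min at room temperature; reaction started with 100 nM fluorophore/quencher forked duplex oligonucleotide and 2 mM ATP final. Unwinding followed kinetically by red fluorescence (ex 525, em 598 nm).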
* marks the source's active call; other numbers are inactive results; ? = inconclusive; . = no result given; [ ] = remark or other dose. Compounds with a hit are over-represented: about 2.4% of the library has one in this group of screens. The call rests on the fitted dose curve; in most records, active means well fitted curve in the direction sought with a large enough effect; inconclusive means small, poorly fitted or top-dose-only effect, or another doubt; inactive means no such curve, though single readings can be large; an effect the other way counts as inactive or inconclusive. Potency means the concentration at half of the fitted maximal effect.

SMILES | POLH inh | Pol kappa inh | FEN1 inh | POLB inh | POLI inh | WRN inhibitor
O=C(CCn1c(=O)c2sccc2n(CC(=O)NCc2ccco2)c1=O)NCc1ccccc1 | -8% | 2% | 12% | -17% | ? | -11%
COc1ccc(NS(=O)(=O)c2cnc(N)nc2)cc1Cl | -11% | 3%[60.1 µM] | 4% | 13% | 3% | .
COC/C=C/C1=CC2=CC(=O)C(C)(OC(=O)c3cnc4ccccc4n3)C(=O)C2=CN1Cc1ccccc1 (stereo unspecified) | 28µM* | -38% | 9% | 10µM* | ? | -21%
CCS(=O)(=O)c1c(S(=O)(=O)CC)c2cc(C(C)(C)C)ccn2c1C(=O)c1ccc(F)cc1 | -7% | -2% | 0% | ? | -10% | .
CC(=O)Nc1ccc(Sc2ccc([N+](=O)[O-])o2)cc1 | 32µM* | -23% | 3% | . | ? | -11%
Nc1c(O)ccc2c1C(=O)c1ccccc1C2=O | ? | 79µM* | 50µM* | 50µM* | ? | -33%
Cc1cc(/C=N/NC(=O)c2cccc(N(C)C)c2)c(C)n1-c1cc(C(=O)O)cc(C(=O)O)c1 | 20µM* | 32µM* | ? | 18µM* | 10µM* | ?
CCc1cccc(C)c1NC(=O)C1CCN(S(=O)(=O)c2cccc3nonc23)CC1 | -1% | ? | 89µM* | ? | 89µM* | .
O=C1c2ccccc2C(=O)c2c(NCc3cccnc3)cccc21 | -1% | -12% | -18% | -2% | 9% | -20%
O=C(COc1ncnc2sccc12)N1CCN(C(=O)c2ccco2)CC1 | ? | ? | 1% | 40µM* | 20µM* | ?
C(=C\c1ccccc1)/C=N/Nc1ccc2nncn2n1 | -20% | 8% | -5% | -1% | 24% | -7%
Cc1cc(=O)n(C2CCS(=O)(=O)C2)[nH]1 (stereo unspecified) | -8% | -14% | -11% | -6% | 4.5µM* | -4%[57.1 µM]
COc1cc(/C=C/C(=O)OCC(=O)Nc2ccc(Cl)cn2)ccc1O | 56µM* | ? | 11% | . | 35µM* | 4%[11.6 µM]
O=C(c1ccccc1)c1ccc2nc(Nc3ccccc3Cl)c3nncn3c2c1 | -6% | -18%[60.1 µM] | -7% | 6% | 13% | .
Nc1nc(SCC(=O)Nc2ccc(OC(F)(F)F)cc2)[nH]c(=O)c1NC(=O)c1ccc(Br)o1 | ? | -33% | 0% | 40µM* | -11% | -28%
CS(=O)(=O)c1ccc(C(=O)OCC(=O)N2CC(=O)Nc3ccccc32)cc1[N+](=O)[O-] | . | -3% | 9% | . | 50µM* | .
O=C(O)Cn1cc(/C=c2/sc3nc4ccccc4n3c2=O)c2ccccc21 | 79µM* | ? | ? | 4% | 17% | ?
COc1cccc(/C=N/NC(=O)c2c(C)nc3ccc(Br)cn23)c1O | 9% | -10% | -6% | 79µM* | ? | -11%
CCOc1ccc(OCC)c(NC(=O)c2ccc(-c3ccccc3)s2)c1 | . | -4% | 8% | 0% | 1% | .
Cc1[nH]c2ccccc2c1/C=N/NC(=O)c1ccc(N)cc1 | -17% | -5% | -32% | 20µM* | -6% | -7%
NC(=O)c1ccsc1NC(=O)COC(=O)c1cc(=O)[nH]c2ccccc12 | 40µM* | -16% | 9% | . | ? | ?
COc1ccc(OC)c(NC(=O)N2CC3CCCN3c3ccccc32)c1 (stereo unspecified) | -1% | -9% | -9% | -24% | -6% | .
Cc1cc(SCC(=O)NC(=O)NCc2ccco2)nc2c(C)cccc12 | -26% | -22% | -9% | 16µM* | ? | -21%
O=C(NNc1c2ccccc2nc2ccccc12)c1ccc(O)cc1 | -6% | -10%[60.1 µM] | ? | 79µM* | -6% | -4%[11.6 µM]
O=C(COC(=O)c1c2c(nc3ccccc13)/C(=C/c1cccc([N+](=O)[O-])c1)CCC2)NC1CCS(=O)(=O)C1 (stereo unspecified) | -11% | -20% | 1% | 2% | 5% | -32%
SMILES | POLH inh | Pol kappa inh | FEN1 inh | POLB inh | POLI inh | WRN inhibitor
O=c1oc2cc([N+](=O)[O-])ccc2nc1/C=C(\O)c1cccc(Br)c1 | ? | -13% | 25µM* | 0% | -22%[58.9 µM] | -9%
Cc1[nH]c2ccccc2c1/C=N/NC(=O)c1ccccc1 | -22% | 2% | 17% | -19% | -7% | -2%
Cc1nn(CC(=O)NCc2cccc(Br)c2)c(=O)c2c1sc1ccccc12 | -10% | -4% | 3% | 6.3µM* | 7% | .
COc1ccccc1/C=C(/CC(=O)NCc1ccccc1)c1nc2ccccc2s1 | ? | -31% | -3% | 20µM* | -5% | -25%
CCN(c1cccc(C)c1)S(=O)(=O)c1c(C)nc2sc(C)cn2c1=O | 0% | -14% | -8% | 0% | 6% | .
O=[N+]([O-])c1ccc(O)c(-c2nn[nH]n2)c1 | -11% | -9% | 0% | 0% | ? | 79µM*
O=C(NCc1ccco1)c1cc2c(s1)CCCCC2 | -19% | -19% | 6% | 28µM* | ? | -13%
CC(=O)Nc1ccc(OCC(O)CN2CCN(c3cc(Cl)ccc3C)CC2)cc1 (stereo unspecified) | -10% | 0% | -6% | 6% | 7% | -9%
Cc1cccc(NC(=O)c2sc3ncnc(N(C)C4CCCCC4)c3c2C)c1C | -17% | -1%[60.1 µM] | 10% | 0% | 21% | .
CCCNc1ncnc2c1c(-c1ccccc1)cn2-c1ccccc1 | -9% | 0%[60.1 µM] | -16% | 7% | -4% | .
O=C(N/N=C/c1cccc(O)c1)c1ccc(NC(=O)C2CCCCC2)cc1 | 5% | -15% | -4% | 32µM* | ? | -16%
CCc1ccccc1OCC(=O)Nc1ccc(S(N)(=O)=O)cc1 | 9% | -6% | -4% | -1% | -5% | 8%
CSc1nc(NCCOCCO)c2sc3nc(-c4ccco4)c4c(c3c2n1)CCC4 | -13% | -1% | 2% | 3.5µM* | 12% | -13%
c1ccc2c(N=NN3CCCCC3)ccnc2c1 | . | -23% | -25% | . | 27% | .
COc1cccc([C@@H]2Nc3ccc(C(=O)O)cc3[C@@H]3C=CC[C@@H]32)c1OC | 8% | 8%[60.1 µM] | -15% | 2% | 18% | .
O=C(O)c1cc(N/N=C/c2ccc(-c3ccc(F)cc3)o2)ccc1Cl | ? | -14% | -2% | -12% | ? | -28%
C[n+]1cc2c3c(ccc2c2ccc4cc5c(cc4c21)OCO5)OCO3 | ? | -11%[60.1 µM] | 11µM* | 7.9µM* | 28µM* | .
CCC(=O)Nc1ccc(C(=O)N/N=C/c2ccc([N+](=O)[O-])cc2)cc1 | -12% | 6% | -10% | ? | 1% | -2%
Cc1cccc(NC(=O)c2ccc3nc(CCc4ccccc4)oc3c2)c1C | -5% | -9%[60.1 µM] | 5% | 4% | -15% | .
CCn1c(=O)cc(OCC(=O)NCc2ccco2)c2ccccc21 | ? | -15% | 10% | 45µM* | ? | -18%
O=C(O)CN1C(=O)/C(=C\c2ccc(OC(=O)c3ccco3)cc2)SC1=S | -17% | -4% | -5% | -16% | ? | -16%[57.1 µM]
Cc1nnc2c3ccccc3nc(Nc3ccccc3C(=O)O)n12 | 79µM* | -11% | ? | -28% | -13% | .
